Measurements taken from PubChem BioAssay (NCATS).
Records with an inconclusive call do not appear. Activity calls are given as the source filed them. Calls come from the whole dose curve; as a rule, active = well fitted inhibition curve with a large enough effect; inconclusive = small, poorly fitted or top-dose-only effect; inactive = flat fitted curve, though single readings scatter.

Key:
Assay in all cases: qHTS profiling for inhibitors of Plasmodium falciparum proliferation (AID 504749); note: nearly all actives have a fitted effect of over 60% in size
Conditions in all cases: P. falciparum in erythrocytes, SYBR Green DNA, 72 h; series mostly up to 28.7 µM
CP192 = tested on: CP192
Procedure, shortened: (§1)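 Parasite proliferation within erythrocytes, 72 h exposure. Endpoint: SYBR Green I fluorescence after overnight lysis at room temperature. Controls: 0.29 uM artemisinin, DMSO.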

CP194 = tested on: CP194
Procedure, shortened: as §1

CP201 = tested on: CP201
Procedure, shortened: as §1

CP203 = tested on: CP203
Procedure, shortened: as §1

CP211 = tested on: CP211
Procedure, shortened: as §1

CP215 = tested on: CP215
Procedure, shortened: as §1

CP217 = tested on: CP217
Procedure, shortened: as §1

CP237 = tested on: CP237
Procedure, shortened: as §1

CP238 = tested on: CP238
Procedure, shortened: as §1

CP247 = tested on: CP247
Procedure, shortened: as §1

CP250 = tested on: CP250
Procedure, shortened: as §1

CP252 = tested on: CP252
Procedure, shortened: as §1

CP256 = tested on: CP256
Procedure, shortened: as §1

CP260 = tested on: CP260
Procedure, shortened: as §1

CP262 = tested on: CP262
Procedure, shortened: as §1

CP265 = tested on: CP265
Procedure, shortened: as §1

CP268 = tested on: CP268
Procedure, shortened: as §1

CP269 = tested on: CP269
Procedure, shortened: as §1

CP286 = tested on: CP286
Procedure, shortened: as §1

CP266 = tested on: CP266
Procedure, shortened: as §1

Measured: Potency
Potency is the fitted concentration of half-maximal effect.

CCc1c2c(nc3ccc(OC(=O)N4CCC(N5CCCCC5)CC4)cc13)-c1cc3c(c(=O)n1C2)COC(=O)[C@]3(O)CC
not listed: CP266
inactive: all other assays above

CC[C@H](NC(C)C)[C@H](O)c1ccc(O)c2[nH]c(=O)ccc12
not listed: CP203
inactive: all other assays above

C[C@]12C=CC(=O)C=C1CC[C@@H]1[C@@H]2C(=O)C[C@@]2(C)[C@H]1CC[C@]2(O)C(=O)CO
not listed: CP203
inactive: all other assays above

CC(C)(C#N)c1cc(Cn2cncn2)cc(C(C)(C)C#N)c1
not listed: CP203
inactive: all other assays above

CCC(C)(C)c1ccc(CC(C)CN2C[C@@H](C)O[C@@H](C)C2)cc1 (stereo partly specified)
not listed: CP203 | CP237 | CP260 | CP286
inactive: all other assays above

CN(CCOc1ccc(CC2SC(=O)NC2=O)cc1)c1ccccn1 (stereo unspecified)
not listed: CP203
inactive: all other assays above

O=S(=O)(O)CCS
not listed: CP203 | CP260
inactive: all other assays above

CN(C)c1ccc(C(=C2C=CC(=[N+](C)C)C=C2)c2ccc(N(C)C)cc2)cc1
active: CP192 757 nM | CP194 953 nM | CP201 1200 nM | CP211 151 nM | CP215 1510 nM | CP217 251 nM | CP237 199 nM | CP238 398 nM | CP247 355 nM | CP250 316 nM | CP252 224 nM | CP256 158 nM | CP260 224 nM | CP262 239 nM | CP265 316 nM | CP266 601 nM | CP268 849 nM | CP269 239 nM | CP286 178 nM

Nc1nc(N)nc(-c2cc(Cl)ccc2Cl)n1
not listed: CP203 | CP266
inactive: all other assays above

Cc1noc(NS(=O)(=O)c2ccc(N)cc2)c1C
not listed: CP203 | CP268 | CP266
inactive: all other assays above

CNC1CCCN(c2c(F)cc3c(=O)c(C(=O)O)cn(C4CC4)c3c2OC)C1 (stereo unspecified)
not listed: CP203 | CP247 | CP266
inactive: all other assays above

CC1=CC(=O)c2ccccc2C1=O
not listed: CP203 | CP237 | CP247 | CP250 | CP260 | CP286
inactive: all other assays above

Cc1ccnc2c1NC(=O)c1cccnc1N2C1CC1
not listed: CP203
inactive: all other assays above

CCCN[C@H]1CCc2nc(N)sc2C1
not listed: CP203 | CP266
inactive: all other assays above

CC(C)(Sc1cc(C(C)(C)C)c(O)c(C(C)(C)C)c1)Sc1cc(C(C)(C)C)c(O)c(C(C)(C)C)c1
active: CP260 3550 nM | CP286 3980 nM
not listed: CP203 | CP237 | CP262
inactive: all other assays above

CN(C)CCc1c[nH]c2ccc(CS(=O)(=O)N3CCCC3)cc12
not listed: CP203
inactive: all other assays above

COc1ccc(-c2ccc3cc(C(=O)O)ccc3c2)cc1C12CC3CC(CC(C3)C1)C2
not listed: CP203
inactive: all other assays above

COc1ccc2cc3[n+](cc2c1OC)CCc1cc2c(cc1-3)OCO2
active: CP192 849 nM | CP194 2130 nM | CP201 1690 nM | CP211 757 nM | CP215 953 nM | CP217 1410 nM | CP237 1260 nM | CP238 891 nM | CP247 3160 nM | CP250 1410 nM | CP252 1120 nM | CP256 282 nM | CP260 891 nM | CP262 757 nM | CP265 891 nM | CP268 1350 nM | CP269 953 nM | CP286 562 nM

CN(Cc1cc(Br)cc(Br)c1N)C1CCCCC1
not listed: CP203 | CP237 | CP238 | CP260 | CP286
inactive: all other assays above

COc1ncnc(NS(=O)(=O)c2ccc(N)cc2)c1OC
not listed: CP203
inactive: all other assays above

COc1cnc(NS(=O)(=O)c2ccc(N)cc2)nc1
not listed: CP203 | CP266
inactive: all other assays above

C#CCN[C@@H]1CCc2ccccc21
not listed: CP203
inactive: all other assays above

Nc1ccc(S(=O)(=O)Nc2ccccn2)cc1
not listed: CP203
inactive: all other assays above

CCN(C)C(=O)Oc1cccc([C@H](C)N(C)C)c1
not listed: CP203
inactive: all other assays above

OC(Cn1cncn1)(Cn1cncn1)c1ccc(F)cc1F
not listed: CP203 | CP269
inactive: all other assays above

N=C(N)c1ccc(OCCCCCOc2ccc(C(=N)N)cc2)cc1
active: CP192 1070 nM | CP194 849 nM | CP201 1690 nM | CP211 849 nM | CP215 1070 nM | CP217 2240 nM | CP237 251 nM | CP238 2240 nM | CP247 1120 nM | CP250 2510 nM | CP252 2000 nM | CP256 501 nM | CP260 2000 nM | CP262 757 nM | CP265 2820 nM | CP266 1690 nM | CP268 1350 nM | CP269 536 nM | CP286 1120 nM

CN1CCN(c2c(F)cc3c(=O)c(C(=O)O)cn4c3c2OCN4C)CC1
not listed: CP203 | CP262
inactive: all other assays above

Nc1[nH]c(=O)ncc1F
not listed: CP203
inactive: all other assays above

CC(C)NCC(O)c1ccc(NS(C)(=O)=O)cc1 (stereo unspecified)
not listed: CP203
inactive: all other assays above
